Test results published in PubChem BioAssay (EPA / NIEHS).
The source made the active and inactive calls. How the source made its calls: active means hit-call score of the fitted dose curve at least 0.9, where 1 is the maximum; inactive means score below 0.9.

Test: ATG_RORE_CIS: Attagene CIS-FACTORIAL HepG2 Assay for human RAR-related Orphan Receptor Element (RORE) (AID 2282959)
Settings: HepG2 Attagene cis-factorial RORE reporter, mRNA; actives raise or lower the signal
Procedure: ATG_CIS is a cell-based, multiplexed-readout assay that uses HepG2, a human liver cell line, with measurements taken at 24 hours after chemical dosing in a 24-well plate.ATG_RORE_CIS is one of 52 assay component(s) measured or calculated from the ATG_CIS assay. It is designed to make measurements of mRNA induction, a form of inducible reporter, as detected with fluorescence intensity signals by Reverse transcription polymerase chain reaction (RT-PCR) and Capillary electrophoresis technology.Data from the assay component ATG_RORE_CIS was analyzed into 1 assay endpoint. This assay endpoint, ATG_RORE_CIS, was analyzed with bidirectional fitting relative to DMSO as the negative control and baseline of activity. Using a type of inducible reporter, measures of mRNA for gain or loss-of-signal activity can be used to understand the reporter gene at the transcription factor-level as they relate to the gene RORA and RORB and RORC. Furthermore, this assay endpoint can be referred to as a primary readout, because this assay has produced multiple assay endpoints where this one serves a reporter gene function. To generalize the intended target to other relatable targets, this assay endpoint is annotated to the nuclear receptor intended target family, where the subfamily is orphan.
Human liver HepG2 cells are transiently transfected with multiple reporter transcription units (MRTUs) in 6-well plates using FuGene 6 reagent (Roche; 3 ml FuGene/1 mg DNA). The MRTU constructs are regulated by a cis-regulating element (promoter). […] A major difference between the CIS and TRANS system is that in CIS activities of endogenous TFs are measured, whereas the TRANS assay evaluates changes in activities of exogenous, chimeric NR-Gal4 proteins. […] At the end of 24 hour incubation, total RNA was isolated using TriZol reagent (Invitrogen). The isolated RNA is then reverse-transcribed using oligo(dT) primer and Mo-MLV reverse transcriptase (Invitrogen) with DNAse I (Ambion) treatment for 30 min. The one-tenth of the produced cDNA was amplified by PCR using Taq DNA polymerase (Invitrogen) and two reporter sequence-specific primers. The PCR products were fluorescently labeled by primer extension with 6-arboxyfluorescein (6-FAM) 5'-labeled reporter sequence-specific primer (2 min at 95 C, 20 s at 68 C and 10 min at 72 C) and these products were digested with 5U of HpaI (New England Biolabs) for 2h at 37 C. The fragments were purified using Qiaquick PCR columns (Qiagen), analyzed on an ABI 3130xL genetic analyzer (Applied Biosystems) with peak positions identified by using a set of X-rhodamine (ROX)-labeled MapMarker1000 molecular weight standards (BioVentures). The raw capillary electrophoresis data was processed using Attagraph software (Attagene).

| SMILES | outcome | AC50 |
| --- | --- | --- |
| Brc1ccc(Oc2ccc(Br)cc2Br)cc1 | inactive |  |
| C=CCOCC(CO)(CO)CO | inactive |  |
| NC(C(F)(F)F)C(F)(F)F | inactive |  |
| CC(C)c1c(C(=O)Nc2ccccc2)c(-c2ccccc2)c(-c2ccc(F)cc2)n1CC[C@@H](O)C[C@@H](O)CC(=O)O | inactive |  |
| Cc1[nH]nc2c1N=C(c1ccccc1Cl)c1cc([N+](=O)[O-])ccc1N2 | inactive |  |
| CCCCCCCCC1CCC(=O)O1 (stereo not given) | inactive |  |
| COc1ccccc1NC(=O)c1cc2ccccc2cc1O | inactive |  |
| C[C@]12CC[C@@H]3c4ccc(O)cc4CC[C@H]3[C@@H]1C[C@@H](O)[C@@H]2O | inactive |  |
| C=COC(=O)C(C)(C)CCCCCC | inactive |  |
| Cc1cccc2c1ccc1ccccc12 | inactive |  |
| C[N+](C)(CCCNS(=O)(=O)CCC(F)(F)C(F)(F)C(F)(F)C(F)(F)C(F)(F)C(F)(F)F)CC(=O)[O-] | inactive |  |
| O=C(NCc1ncc(C(F)(F)F)cc1Cl)c1c(Cl)cccc1Cl | inactive |  |
| CC(C)CCOCCC(C)C | inactive |  |
| Cc1ccccc1OCC(=O)O | inactive |  |
| O=C1NS(=O)(=O)c2ccccc21 | inactive |  |
| OCC(CO)(CBr)CBr | inactive |  |
| CCCC=O | inactive |  |
| CCCCC=O | inactive |  |
| COCC1CCC(CO)CC1 (stereo not given) | inactive |  |
| Clc1ccc2c(Cl)ccnc2c1 | inactive |  |

| SMILES | outcome | AC50 |
| --- | --- | --- |
| CCOC(C)=O | inactive |  |
| CC(C)(C)c1ccc(CCC=O)cc1 | inactive |  |
| CCN(CCC#N)c1ccccc1 | inactive |  |
| C/C=C/C(=O)C1=C(C)CCCC1(C)C | inactive |  |
| CCC(=O)C=Cc1ccc(OC)cc1 | inactive |  |
| CCCCCCCCCCCC | inactive |  |
| CC(C)(C)C1CCCCC1O (stereo not given) | inactive |  |
| Oc1c(Cl)ccc(Cl)c1Cl | inactive |  |
| C[C@]12CC[C@@H]3c4ccc(O)cc4CC[C@H]3[C@@H]1CC[C@@H]2OC(=O)CCC1CCCC1 | inactive |  |
| O=C(NO)c1ccccc1 | inactive |  |
| N=C(N)c1ccc(OCCCCCOc2ccc(C(=N)N)cc2)cc1 | inactive |  |
| CC(C)(O)C(=O)c1ccccc1 | inactive |  |
| O=S(=O)(c1ccc(OCc2ccccc2)cc1)c1ccccc1O | inactive |  |
| COc1cc([N+](=O)[O-])ccc1N | inactive |  |
| CC1=CC(=O)c2ccccc2C1=O | inactive |  |
| CCCCC(CC)C(=O)OCCOCCOCCOCCOC(=O)C(CC)CCCC (stereo not given) | inactive |  |
| c1cc2cccc3c4cccc5cccc(c(c1)c23)c54 | inactive |  |
| O=C1OC(=O)c2cc(-c3ccc4c(c3)C(=O)OC4=O)ccc21 | inactive |  |
| Cc1cc(Cc2cc(C)cc(C(C)(C)C)c2O)c(O)c(C(C)(C)C)c1 | inactive |  |
| CCCCCCCCCCCC(=O)NCCCN(C)C |  | 21.3 µM (active) |
